# According to PubChem BioAssay AID1220 (Sanford-Burnham Center for Chemical Genomics, 2008):
# The campaign covered roughly 190,000 compounds. About 1,300 (0.68%) were called active. Rule as the data show it: active = inhibition above about 50%; inactive = the rest. The entries come from a sample that favours actives as a whole.
# Molecular target: Mannose-6-phosphate isomerase (Homo sapiens) (UniProt P34949)
# Assay: human PMI inhibitors, high substrate, primary screen, biochemical, fluorescence intensity, high mannose 6-phosphate (AID 1220)
# Settings: recombinant PMI enzyme, coupled fluorescence intensity; at 20 µM; active compounds read high
# Sequence of Mannose-6-phosphate isomerase (Homo sapiens) (P34949 whole entry, looked up): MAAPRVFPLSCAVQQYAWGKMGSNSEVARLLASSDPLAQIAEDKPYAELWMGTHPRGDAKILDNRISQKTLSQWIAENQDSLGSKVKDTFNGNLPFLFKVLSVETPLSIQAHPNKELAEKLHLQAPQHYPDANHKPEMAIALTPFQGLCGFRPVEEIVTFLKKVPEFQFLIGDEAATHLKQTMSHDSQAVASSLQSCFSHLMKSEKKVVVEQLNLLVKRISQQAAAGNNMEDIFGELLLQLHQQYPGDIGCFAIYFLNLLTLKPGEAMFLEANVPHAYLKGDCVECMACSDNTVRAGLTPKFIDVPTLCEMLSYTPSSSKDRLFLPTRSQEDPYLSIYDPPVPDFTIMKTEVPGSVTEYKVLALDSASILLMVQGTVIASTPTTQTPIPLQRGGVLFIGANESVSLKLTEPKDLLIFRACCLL
row,Compound,inhibition
1,COc1ccc(NC2(C#N)CCCCC2)cc1,52.7% (active)
2,CCN(CC)c1ccc(/C=C2\C(=O)NC(=O)N(CC3CCCO3)C2=O)cc1 (configuration not stated),-4.6% (inactive)
3,O=C1C=Cc2ccccc2C1=O,75.2% (active)
4,CCN(CC)S(=O)(=O)c1ccc(N=Cc2c(O)n(-c3ccccc3)c(=O)[nH]c2=O)cc1,-8.6% (inactive)
5,CCN(CC)C(=O)N[C@H]1C[C@@H]2c3cccc4[nH]cc(c34)C[C@H]2N(C)C1,-0.8% (inactive)
6,Nc1ccncc1Cl,-4.4% (inactive)
7,CC1CN(c2cc([N+](=O)[O-])ccc2Cl)CC(C)N1 (configuration not stated),-1.6% (inactive)
8,CN1CCN(c2ccc(S(=O)(=O)C(F)(F)F)cc2[N+](=O)[O-])CC1,-6.1% (inactive)
9,CC(C)(C)NC(=O)NC(=O)CN1CC=C(c2ccccc2)CC1,7.7% (inactive)
10,O=C(N/N=C/c1c(O)n(CCc2ccccc2)c(=O)[nH]c1=O)c1ccncc1,-28.2% (inactive)
11,CCOC(=O)c1c(NC(=O)c2c(N)n(CCCOC)c3nc4ccccc4nc23)sc2c1CCCC2,24.1% (inactive)
12,CCC(C)NC(=O)CN1C(=O)CN=C(c2ccccc2)c2ccccc21 (configuration not stated),-11.3% (inactive)
13,COc1cc(CN2CCCC(C(=O)c3sccc3C)C2)cc(Cl)c1O (configuration not stated),14% (inactive)
14,C=CCn1c(O)c(C(C)=Nc2cc(OC)ccc2OC)c(=O)[nH]c1=O,13% (inactive)
15,O=C(c1cc(-c2ccccc2)on1)N1CCC2(CC1)OCCO2,-0.7% (inactive)
16,CN1C(=O)C(Cc2cccc3ccccc23)C(=O)N(C)C1=O,-9.1% (inactive)
17,CC(C)CCN1CCN(Cc2c(F)cccc2Cl)CC1CCO (configuration not stated),-1.1% (inactive)
18,COC(=O)CC1=C(C(=O)OC)C2(C(=O)Nc3c(C)cccc32)C(C#N)=C(N)O1 (configuration not stated),4.4% (inactive)
19,CNC(=O)Oc1ccc(-c2cn3cc(C)ccc3n2)cc1,4.6% (inactive)
20,Cc1nc2cc(-c3ccccc3)nn2c(C)c1CCC(=O)N1CCC2(CC1)OCCO2,12.2% (inactive)
21,COc1ccccc1NC1=NCCS1,-1% (inactive)
22,CC(C)CCn1c(N)c(C(=O)NCc2cccs2)c2nc3ccccc3nc21,59.5% (active)
23,O=C(CN1CC(c2ccccc2)CC1=O)Nc1cccc(F)c1 (configuration not stated),3.7% (inactive)
24,COc1ccc(CCn2c(O)c(C=NCc3ccc4c(c3)OCO4)c(=O)[nH]c2=O)cc1OC,8.6% (inactive)
25,CN1CCN(c2c(C#N)c(C(F)(F)F)nn2C)CC1,-13.8% (inactive)
26,COC(=O)CNC(=O)c1cn(CCC#N)nc1-c1ccc(F)cc1,-0.2% (inactive)

row,Compound,inhibition
1,CCC(=O)N1CC(=O)Nc2ccc(Br)cc2C1c1ccccc1 (configuration not stated),2.3% (inactive)
2,COCCCn1c(N)c(C(=O)NCCC(C)C)c2nc3ccccc3nc21,63.7% (active)
3,O=C(Nc1ccc2c(c1)OCO2)c1cn(Cc2ccc(F)cc2)nn1,12.6% (inactive)
4,O=C(NC(C(Cl)Cl)N1CCOCC1)c1ccccc1 (configuration not stated),-6.2% (inactive)
5,CC(C)Oc1cccc(C(=O)C2CCCN(Cc3ccon3)C2)c1 (configuration not stated),4% (inactive)
6,COCCCn1c(N)c(C(=O)Nc2sc3c(c2C(=O)OC)CCCC3)c2nc3ccccc3nc21,24.1% (inactive)
7,O=C(c1ccc2c(c1)ncn2-c1ccc(F)cc1F)N1CCC2(CC1)OCCO2,-2.9% (inactive)
8,O=[N+]([O-])c1ccc(N2CCNCC2)cc1N1CCCCC1,9.9% (inactive)
9,CN(C)[C@@H]1C(=O)C(C(N)=O)=C(O)[C@@]2(O)C(=O)C3=C(O)c4c(O)cccc4[C@@](C)(O)[C@H]3[C@H](O)[C@@H]12,52.6% (active)
10,c1cncc(C2CCCCN2Cc2ccc3c(c2)OCO3)c1 (configuration not stated),4.9% (inactive)
11,O=c1[nH]c(=S)n(-c2ccccc2)c(O)c1/C=N/N1CCOCC1,3.4% (inactive)
12,COc1ccc(CN2CCCC(C(=O)c3sccc3C)C2)cc1O (configuration not stated),1.4% (inactive)
13,CN1C(=O)N(C)C(=O)C2(Sc3ccccc3C2=O)C1=O,-1.5% (inactive)
14,COc1ccc(N=C(C)c2c(O)n(C)c(=O)n(C)c2=O)c(OC)c1,-2.6% (inactive)
15,Cc1ccccc1-n1c(O)c(/C=N/N2CCOCC2)c(=O)[nH]c1=S,55.7% (active)
16,Nc1c(C(=O)NCCCc2ccccc2)c2nc3ccccc3nc2n1Cc1cccs1,17.4% (inactive)
17,O=C(NC(=O)N1CCC2(CC1)OCCO2)c1ccc(Cl)cc1,11.1% (inactive)
18,CC1CN(c2ccc([N+](=O)[O-])cc2Cl)CCN1 (configuration not stated),49.1% (inactive)
19,Cc1cccc(C)c1NC(=O)c1cccn(Cc2ccc3c(c2)OC(F)(F)O3)c1=O,9.6% (inactive)
20,CC(=O)c1c(O)n(C)c(=S)n(-c2ccccc2)c1=O,-1.3% (inactive)
21,CCN(CC)CCN=Cc1c(O)n(CCC2=CCCCC2)c(=O)[nH]c1=O,1.6% (inactive)
22,NCCNc1ccc([N+](=O)[O-])c2cccnc12,51.1% (active)
23,CN1C[C@H](CNC(=O)OCc2ccccc2)C[C@@H]2c3cccc4c3c(cn4C)C[C@H]21,58.2% (active)
24,CCC(=Nc1ccc(OC)cc1OC)c1c(O)[nH]c(=O)[nH]c1=O,30.1% (inactive)
25,COc1ccc(OC)c(N2C(=O)NC(=O)/C(=C\c3ccc([N+](=O)[O-])s3)C2=O)c1,-46.8% (inactive)
26,CC(=O)NC1CC2CCCC(C1)N2 (configuration not stated),-5.2% (inactive)

row,Compound,inhibition
1,Oc1ccc(/C=N/NP(=S)(c2ccccc2)c2ccccc2)cc1,8.7% (inactive)
2,CCc1cccc(C)c1NC(=S)N1CC2CC(C1)c1cccc(=O)n1C2 (configuration not stated),-3.9% (inactive)
3,CCCC1(CCC)C(=O)NC(=Nc2ccc(C)cc2)NC1=O,2.5% (inactive)
4,Cc1ccc(O)c(CN2CCN(c3ccccc3)CC2)c1,4.3% (inactive)
5,CCN1CCN(Cc2cc(Br)cc(OC)c2O)CC1,18% (inactive)
6,O=C(NC1(C(F)(F)F)Oc2ccccc2O1)N1CCC2(CC1)OCCO2,3.8% (inactive)
7,CCOCCCn1c(N)c(C(=O)Nc2sc3c(c2C(=O)OC)CCCC3)c2nc3ccccc3nc21,62.1% (active)
8,O=C(N/N=C/c1c(O)n(CCc2ccc(F)cc2)c(=O)[nH]c1=O)c1ccncc1,53% (active)
9,CCC(=O)N1c2ccc(S(=O)(=O)CCC(=O)N3CCC4(CC3)OCCO4)cc2CC1C (configuration not stated),-5.2% (inactive)
10,COc1cc(CN2CCCC(C(=O)c3sccc3C)C2)cc(OC)c1O (configuration not stated),65.3% (active)
11,Cc1ccnc(-n2c(-c3ccco3)nc3ccccc3c2=O)c1,16.7% (inactive)
12,COc1cc(/C=C2\C(=O)NC(=O)N(c3ccccc3)C2=O)cc(OC)c1O,13% (inactive)
13,O=c1[nH]c(=O)n(Cc2ccccc2Cl)c(O)c1C=Nc1ccc(F)cc1,13.7% (inactive)
14,O=[N+]([O-])c1ccc(NCc2ccccc2)c2nonc12,43.9% (inactive)
15,O=c1[nH]c(=O)n(Cc2ccc(F)cc2)c(O)c1C=NCC1CCCO1 (configuration not stated),-20.4% (inactive)
16,CC(=O)c1ccc(OC(NC(=O)c2ccco2)C(Cl)(Cl)Cl)cc1 (configuration not stated),7.7% (inactive)
17,CNC(=O)Oc1cccc(-c2cn3cc(OC(=O)NC)ccc3n2)c1,54.4% (active)
18,COc1cc2c(cc1OC)-c1c(OC)c(OC)cc3c1[C@H](C2)N(C)CC3,-16.2% (inactive)
19,O=C(NC1(C(F)(F)F)Oc2ccc(Cl)cc2O1)N1CCC2(CC1)OCCO2 (configuration not stated),70.3% (active)
20,CC(C)CNC(=O)c1c(N)n(Cc2ccco2)c2nc3ccccc3nc12,-12.2% (inactive)
21,O=C1C(=O)c2ccccc2-c2ccccc21,1.8% (inactive)
22,Cc1ccccc1OP(N)(=O)Oc1ccccc1C,3% (inactive)
23,O=C(CSc1ccccc1)N1CCC2(CC1)OCCO2,14.1% (inactive)
24,CCOC(=O)C1=C(C)OC(N)=C(C#N)C12C(=O)Nc1ccc(C)cc12 (configuration not stated),-2.3% (inactive)
25,CC(C)C[C@H]1C(=O)N2CCCC2[C@]2(O)O[C@](NC(=O)[C@@H]3C=C4c5cccc6[nH]cc(c56)CC4N(C)C3)(C(C)C)C(=O)N12 (some centres not stated),48.1% (inactive)
